An excerpt weighted towards active compounds, which were near 3.5% of everything screened.
MITF inh = inhibitors of human MITF; AlphaScreen MITF homodimerization, bead proximity signal; inhibition, % at 2.6 µM; AID 1259374; O75030; 650,000 compounds, 0.91% hits; in the data active = inhibition above about 50%
FBW7 act = activators of human E3 ligase FBW7; Q969H0; AlphaScreen FBW7–phospho-cyclin E peptide binding, activator screen; normalized activity (activation), % at 26.1 µM; 650,000 compounds, 0.13% hits; in the data active = normalized activity above about 1.9%;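 note: purified mutant Fbw7 with reduced substrate affinity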
GPR151 ag = activators of human GPR151; activation, % at 11.2 µM; PathHunter beta-arrestin GPR151 cells, luminescence; 650,000 compounds, 1% hits; Q8TDV0; in the data active = activation above about 4.9%
TEAD-YAP block = TEAD-YAP interaction inhibition; 640,000 compounds, 1.4% hits; inhibition, % at 9.12 µM; HEK-TIYL cells, TEAD-Gal4/YAP UAS-luciferase luminescence; in the data active = inhibition above about 32%
Large screens that a line does not name were inactive.

Nc1ccc2nc(SCC(=O)N3CCN(c4ccc(Cl)cc4)CC3)sc2c1	TEAD-YAP block 51
CCC(=O)Nc1ccc2oc(-c3cccc(I)c3)nc2c1	none
CCOC(=O)C1=CS/C(=C2/C(=S)C(C)(C)Nc3c(OCC)cccc32)S1	MITF inh 53.4
CC(=O)c1cccc(-c2nc3c(NCCOc4ccccc4)ncnc3n2C(C)C)c1	none
CC(C)Cn1c2c(c(O)c(C(=O)Nc3ccncc3)c1=O)CCCC2	none
CCN(CC)c1ccc(C(=O)OC/C(O)=C(\C#N)c2nc3ccccc3[nH]2)cc1	none
COC1(OC)N=C(N)C2(C#N)C(c3ccc(Cl)cc3)C12C#N (configuration not stated)	none
CC1=NOC(=O)/C1=C/c1ccc(OCc2ccc(Cl)cc2)cc1	MITF inh 56
COc1ccccc1Nc1nc(-c2ccccn2)cs1	none
Cc1cc(C)nc(SC(C)C(=O)N/N=C/c2ccccc2Cl)n1 (configuration not stated)	none
Cc1ccc2nc(SCC(=O)Nc3ccc4ccccc4c3)[nH]c2c1	none
CCOc1ccc(/C=C2/NC(=O)N(CC(=O)Nc3cccc(C)c3)C2=O)c(OCC)c1	FBW7 act 2.8
CC[n+]1c(/C=C/c2ccc(N(C)C)cc2)sc2ccccc21	TEAD-YAP block 54
O=C(Nc1ccc(-c2nnc3n2CCCCC3)cc1)c1ccccc1	none
COc1ccc(NC(=O)C(Cc2c[nH]c3ccccc23)NC(=O)c2ccccc2)cc1 (configuration not stated)	TEAD-YAP block 62
Cc1oc(-c2ccc(Cl)cc2)nc1CN1CCCC(C(=O)NCc2cccnc2)C1 (configuration not stated)	TEAD-YAP block 45.7
CCCNc1nc(N2CCN(c3ccccn3)CC2)nc2c1ncn2-c1ccsc1	none
CCOC(=O)CNS(=O)(=O)c1cc(-c2nnc(Nc3ccc(Cl)c(Cl)c3)c3ccccc23)ccc1C	FBW7 act 2.2
COc1cc(Nc2nc(Nc3ccc4ncccc4c3)nc3c2ncn3-c2ccsc2)cc(OC)c1OC	TEAD-YAP block 32
OC1CCC(Nc2ccc3ncc(-c4ccc5ccccc5c4)n3n2)CC1 (configuration not stated)	none
Cc1nn(C)c(C)c1-c1nc(NCCc2ccc(O)cc2)c2ncn(C(C)C)c2n1	none
NC(=S)N/N=C/c1c(O)ccc2ccccc12	MITF inh 78
COc1cc(SC)ccc1C(=O)OCC(=O)c1ccc2c(c1)OCCO2	none
N#C/C(=C/c1ccccc1[N+](=O)[O-])c1nc2c(s1)CCCC2	none
Nc1nc(Nc2ccccc2F)nc2ccccc12	TEAD-YAP block 57
CC(=O)n1c2c(c3ccccc31)OC(N)=C(C#N)C2c1ccc(F)cc1 (configuration not stated)	none
Cc1ccc(CCC(=O)Nc2ncc(Cc3ccccc3)s2)o1	TEAD-YAP block 55.6
Cc1cc(-c2cnc(N3CCCC3)nc2C2CCN(C(=O)c3scnc3C)CC2)on1	TEAD-YAP block 60.4
O=[N+]([O-])c1ccc(Sc2nnnn2-c2ccccc2)c([N+](=O)[O-])c1	none
Nc1ccc(C(=O)Nc2cccc(-c3nc4ccccc4o3)c2)cc1	none
COc1cccc(CN2CCc3nc(-c4ccccn4)nc(N4CCCC4)c3C2)c1	TEAD-YAP block 40.6
CCCC(=O)NC(c1ccccc1OC)c1ccc2cccnc2c1O (configuration not stated)	TEAD-YAP block 76
